Shown are actives, neighbours in structure and some others; about 4.2% of the full set was active somewhere.
CHOP inh = blocks CHOP induction under ER stress. CHO-K1 CHOP-promoter luciferase, tunicamycin-induced, 15-18 h. inhibition, % at 10 µM. 220,000 tested, 3.8% active. AID 2732;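 active = compounds that reduced the stress-induced luciferase reporter signal by more than about 70% of percent inhibition, limit read from the data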;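 note: 0% = tunicamycin plus vehicle and 100% = wells without tunicamycin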
Hsp70 act = transcriptional activators of Hsp70; 200,000 tested, 0.04% active; AID 1203; activation, % at 10 µM; HeLa Hsp70 promoter luciferase reporter, luminescence; scaled: vehicle 0, proteasome-inhibitor control 100%;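 active = activation above the mean across all tested compounds plus 3 SD, cutoff set per campaign, cut at about 5.5% in these data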;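 note: 100% = MG132 at 30 µM as the positive control and 0% = DMSO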
S1P4 antag = human S1P4 receptor antagonism; O95977; S1P4-expressing cells, antagonist mode, reporter read-out; inhibition, % at 4.98 µM; 220,000 tested, 0.26% active; in the data active = inhibition above about 29%;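 note: 0% = wells stimulated with agonist and 100% = vehicle wells without agonist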
Target sequence (O95977 whole entry, looked up): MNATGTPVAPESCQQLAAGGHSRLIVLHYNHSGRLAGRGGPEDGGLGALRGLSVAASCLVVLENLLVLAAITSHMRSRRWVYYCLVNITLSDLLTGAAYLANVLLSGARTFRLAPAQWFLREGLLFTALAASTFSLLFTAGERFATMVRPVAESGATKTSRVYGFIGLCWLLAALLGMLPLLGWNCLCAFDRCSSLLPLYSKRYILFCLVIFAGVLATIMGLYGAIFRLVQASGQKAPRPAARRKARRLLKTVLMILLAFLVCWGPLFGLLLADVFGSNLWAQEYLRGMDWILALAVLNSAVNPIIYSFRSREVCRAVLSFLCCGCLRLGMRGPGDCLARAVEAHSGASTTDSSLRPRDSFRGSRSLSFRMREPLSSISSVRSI
S1P4 ag = agonists of human S1P4 receptor. O95977. 220,000 tested, 0.35% active. S1P4-expressing cell line, agonist reporter assay. activation, % at 4.98 µM; in the data active = activation above about 11%;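 note: 0% = DMSO vehicle and 100% = reference agonist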
CHOP inh conf = confirmation of CHOP induction inhibitors; shares compounds with CHOP inh; CHO-CHOP promoter luciferase reporter, tunicamycin-induced, luminescence; inhibition, % at 10 µM; 2,100 tested, 45% active;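 active = mean of three repeat readings of reporter signal inhibition above a set limit, cut at about 70% in these data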;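 note: 0% = tunicamycin plus vehicle and 100% = wells lacking tunicamycin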
Active calls of the source: *; · = no result shown.

SMILES	CHOP inh	Hsp70 act	S1P4 antag	S1P4 ag	CHOP inh conf
CC(=O)SC(C[N+](=O)[O-])c1cn(C(C)=O)c2ccccc12 (stereo unspecified)	106*	0	5	1	-60
COC(=O)c1cn(NC(=O)CCC2CCCC2)c(=O)c2ccccc12	25	0	10	2	·
Cc1ccc(C(=O)ONc2ccc(N=NC(=O)c3ccccc3O)cc2)cc1	103*	0	5	1	22
O=C(NC(=S)Nc1ccc2oc(-c3cccnc3)nc2c1)c1cccc(Cl)c1	99*	-1	3	-6	8
CN(C)CC(C(=O)c1ccccc1)c1ccccc1 (stereo unspecified)	·	0	21	-1	42
CC1CCN(C(=O)/C(=C/c2ccccc2Cl)c2ccccc2)CC1	101*	0	-26	2	88*
C=CCN(C(=O)Nc1ccc(F)cc1)C1CC(=O)N(c2ccc(OC)cc2)C1=O (stereo unspecified)	63	0	16	2	·
N#Cc1ccccc1Cn1c(=O)n(CCCC(=O)NCc2ccc3c(c2)OCO3)c(=O)c2ccccc21	1	0	-11	2	·
CCc1ccc(C(=O)/C=C/c2ccc([N+](=O)[O-])o2)cc1	106*	0	9	0	140*
Cc1cccc(N2CCN(CC(=O)Nc3nccs3)CC2)c1C	10	0	-21	2	·
Cc1ccc(S(=O)(=O)N(C)CC(=O)OCC(=O)N2CCN(c3ccccc3)CC2)cc1	37	0	2	-1	·
CC1CCCN(S(=O)(=O)c2ccc(C(=O)Nc3nnc(-c4ccccc4Cl)o3)cc2)C1 (stereo unspecified)	98*	0	-10	0	34
O=S(=O)(c1ccccc1)N1CCN(S(=O)(=O)N2CCCCC2)CC1	3	0	-11	0	·
CCOc1ccc(NCC(=O)Nc2ccc(C)cc2C)cc1	19	0	-4	-2	·
COc1ccc(CNC(=O)CCc2nc(-c3ccccc3F)no2)c(OC)c1	30	0	-6	2	·
CCOC(=O)NC(Nc1nnc(C)s1)(C(=O)OCC)C(F)(F)F (stereo unspecified)	47	0	-6	0	·
CCC(=O)N(CCC1(C(C)C)CCOC(C)(C)C1)C(C)c1cccs1 (stereo unspecified)	7	·	-6	0	·
O=C(O)COc1ccc(F)cc1Br	-5	·	11	-1	·
CCOC(=O)C(NS(=O)(=O)c1ccc(Br)cc1)C(C)C (stereo unspecified)	39	0	-13	2	·
O=C(CSCc1ccccc1)N1CCN(c2ccccc2)CC1	-6	0	-9	-3	·
O=C(/C=C/c1ccccc1)NC(NC(=S)Nc1cccc(Cl)c1)C(Cl)(Cl)Cl (stereo unspecified)	111*	0	-15	0	42
COC(=O)CCS(=O)(=O)c1cc(Cl)ccc1Cl	16	0	1	0	·
ClC(Cl)(c1nnnn1-c1ccccc1)c1nnnn1-c1ccccc1	108*	0	19	1	30
Cc1nc2ccccn2c1-c1csc(Nc2cccc(O)c2)n1	1	0	15	0	·
Cc1ccc(NC(=O)/C(=C\c2ccc([N+](=O)[O-])cc2)NC(=O)c2ccccc2)cc1	98*	1	7	3	-4
SMILES	CHOP inh	Hsp70 act	S1P4 antag	S1P4 ag	CHOP inh conf
COc1ccc2oc(=O)c(C(=O)Nc3ccccc3O)cc2c1	101*	·	-10	0	21
Clc1ccc2c(N/N=C/c3cccnc3)ccnc2c1	-1	0	-28	1	·
O=C(O)c1ccccc1N/N=C/C1=C(N2CCOCC2)C(=C\c2ccccc2)/CC1	17	·	-5	1	·
O=C(O)c1cccc(COc2ccc(CO)cc2Cl)c1	97*	·	·	·	121*
O=C1CCC2CCCCC2(O)O1 (stereo unspecified)	-3	0	-2	-1	·
CC(C)(C)c1ccc(NC(=O)C(=O)C2C(=O)Nc3ccccc32)cc1 (stereo unspecified)	101*	0	8	-1	48
CC(C)(C)c1cnnn1-c1ccc(C=O)cc1	-12	0	24	-3	·
CCCCCc1c(C)nc(Nc2ccccc2)[nH]c1=O	104*	0	-1	1	86*
CCOC(=O)c1ccc(NC(=O)CSc2nnc(CCc3ccc(C)o3)n2-c2ccccc2)cc1	103*	0	-7	-2	58
Cc1cc(C)c(-c2csc(NC(=O)c3cc([N+](=O)[O-])ccc3N3CCOCC3)n2)c(C)c1	6	0	-22	0	·

Screening data: PubChem BioAssay, several laboratories
